Screens from PubChem BioAssay.
Tau fibril ThT – tau fibrillization inhibition (ThT binding); P10636; recombinant tau K18 P301L, heparin-induced fibrillization, ThT fluorescence; Potency, µM (highest dose often 57.4 µM), for inactives: at the top dose activity, negative = inhibition, usual class: inhibitors; 270,000 tested, 2.1% active; also: potency is read from the fitted curve at half-maximal effect; nearly all actives have a fitted effect of over 55% in size
Target sequence (P10636 561-689 P618L limits assumed): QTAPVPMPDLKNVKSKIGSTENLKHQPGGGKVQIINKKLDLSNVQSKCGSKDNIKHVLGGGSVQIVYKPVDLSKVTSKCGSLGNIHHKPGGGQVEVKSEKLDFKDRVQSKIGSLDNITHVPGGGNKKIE
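Heparin-induced fibrillization of the P301L-mutant K18 repeat-domain fragment of human tau was followed by ThT binding in quantitative high-throughput format.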
FBPA coupling cs – inhibits coupling enzyme system, counter-screen for aldolase hits. coupling enzyme system counterscreen, AmpLite Red fluorescence. activity change, negative = inhibition, % at 58.2 µM, hits read low. 290,000 tested, 0.67% active; in the data active = activity change below about -30%
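Activity here indicates interference with the coupling reaction, not aldolase inhibition. Compounds at 57.5 uM final met coupling enzymes for 10 min at RT; substrate and AmpLite Red detection followed, with a 525/598 nm fluorescence read after 20 min.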
G9a inh – inhibitors of human histone lysine methyltransferase G9a | Q96KQ7 | Potency, µM (doses to about 102 µM), for the others: top-dose activity, negative = inhibition, actives largely listed as inhibitors | G9a H3K9 monomethylation, AlphaScreen, 2 h | 350,000 tested, 8.8% active | AID 504332; also: potency is read from the fitted curve at half-maximal effect; nearly all actives have a fitted effect of over 75% in size
Target sequence (Q96KQ7 913-1193 limits assumed): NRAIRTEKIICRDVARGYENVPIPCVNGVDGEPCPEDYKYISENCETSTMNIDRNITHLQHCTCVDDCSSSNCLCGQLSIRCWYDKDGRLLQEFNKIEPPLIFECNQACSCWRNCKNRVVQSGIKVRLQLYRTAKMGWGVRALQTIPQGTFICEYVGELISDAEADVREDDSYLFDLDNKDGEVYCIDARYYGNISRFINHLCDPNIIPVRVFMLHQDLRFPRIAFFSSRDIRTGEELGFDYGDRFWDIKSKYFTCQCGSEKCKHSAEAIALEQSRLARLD
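Methyltransferase reactions run at room temperature for 2 h (20 nM enzyme, 500 nM biotin-H3K9 peptide, 20 uM SAM) after a 15 min compound preincubation; product detected by AlphaScreen beads and anti-H3K9me1 antibody.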
Tau fibril FP – inhibitors of human tau fibril formation | K18 P301L tau heparin fibrillization, Alexa594 FP, 6 h | Potency, µM (series often up to 57.7 µM), inactives show at the top dose activity, negative = inhibition, hits mostly inhibitors | 280,000 tested, 0.39% active | AID 1468; also: potency is read from the fitted curve at half-maximal effect; nearly all actives have a fitted effect of over 55% in size
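Recombinant K18 P301L […], labeled with Alexa 594 at 0.24 uM over 15 uM unlabeled; heparin inducer 20 uM final; 37 C, 6 hr; FP endpoint.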
Sfp PPTase inh – Sfp phosphopantetheinyl transferase inhibition; Biochemical Sfp PPTase activity, qHTS; Potency, µM, without a hit: largest response in the series, negative = inhibition, most hits filed as inhibitors; 310,000 tested, 3.5% active;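 also: the enzyme is Sfp with the accession as filed and its product quenches rhodamine fluorescence; potency is read from the fitted curve at half-maximal effect; 0% = enzyme reaction without inhibitor and -100% = no enzyme wells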
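Step 1, compound plus 15 nM Sfp-PPTase, 15 min, room temperature. Step 2, add rhodamine-CoA (5 uM) and BHQ-2-YbbR (12.5 uM). Step 3, read 525/598 nm fluorescence at 0 and 30 min.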
Tau fluor cs – counter-screen for tau fibril formation inhibitors | tau K18 P301L (four-repeat tau fragment) Alexa594 fluorescence, heparin fibrillization | AID 1463 | Potency, µM (titrated, usually from 57.7 µM), inactives show top-dose activity change, negative = decrease | 280,000 tested, 0.93% active; also: potency is read from the fitted curve at half-maximal effect; nearly all actives have a fitted effect of over 55% in size
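Human K18 P301L tau (15 uM unlabeled plus 0.24 uM Alexa 594-labeled, final) in 100 mM sodium acetate pH 7 was mixed with compound and 20 uM heparin and incubated 6 hr at 37 C.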
Active calls of the source: *; ? = inconclusive; / = no result given; ! = repeats disagree; [ ] = dose if it differs, or a comment. Shown are actives, neighbours in structure and some others; about 11% of the full set was active somewhere. Unless noted, calls follow the shape of the dose curve; as a rule, active = well fitted curve in the direction sought with a large enough effect; inconclusive = small, poorly fitted or top-dose-only effect, or another doubt; inactive = no such curve, though single readings can be large; an effect the other way counts as inactive or inconclusive. Unless noted, % is scaled to controls: 0 for no effect and ±100 for the full control effect.

SMILES	Tau fibril ThT	FBPA coupling cs	G9a inh	Tau fibril FP	Sfp PPTase inh	Tau fluor cs
CN1CCN(Cc2c(F)cccc2Cl)CC1	/	-0.3	22.4µM*	/	?	/
CCCCC/C=C\C/C=C\CCCCCCCCCC(=O)NCCc1ccc(O)c(O)c1	-0.9%	1.4	/	-2.2%	13.6%	-6.4%
C[N+](C)(C)CCCl	/	1.8	/	/	11.7%	/
O=C(c1ccccc1)N1CCC2(CC1)OCCO2	-3.3%	1.5	/	10.2%	-4.5%	0.1%
CCN(CC)c1ccc(N=Cc2c(O)n(-c3ccc(Cl)cc3)c(=O)[nH]c2=O)cc1	?	-2.1	/	-7.1%	-22.5%	-19.6%
COc1ccc(OC)c(C(Nc2ccccc2)P(=O)(OC(C)C)OC(C)C)c1 (configuration not stated)	-11.4%	-0.9	?	8.2%	12.8%	-13.3%
CN1C(=O)C(=Cc2ccc(N3CCOCC3)o2)C(=O)N(C)C1=O	-5.6%	-10.8	?	2.0%	?	-9.3%
O=c1c(O)c(-c2ccc(O)c(O)c2)oc2cc(O)cc(O)c12	12.6µM*	-0.8	12.6µM*	?	56.2µM*!	10µM*[quencher]
Fc1cccc(F)c1CN1CCN(c2ccc(Cl)cc2)CC1	/	-1.5	13.4%	/	2.7%	/
O=C1NC(=O)C(=Cc2ccccc2Oc2ccc(F)cc2)C(=O)N1	?	0.2	10µM*	3.3%	44.7µM*	-3.7%
COc1ccc(C(=O)Nc2ccc(-c3nc4ccccc4s3)c(Cl)c2)cc1Cl	2.2%	/	-6.5%[59 µM]	?	/	-20.9%
CN(C)c1ccc(C=C2C(=O)NC(=S)NC2=O)cc1[N+](=O)[O-]	31.6µM*	0.5	7.08µM*	?	-87.1%	?
Oc1ccc(/C=N/NP(=S)(c2ccccc2)c2ccccc2)cc1	?	-0.6	?	?	?	12.6µM*[quencher]
COc1ccc2c(c1)[C@@]13CCCCC1[C@@H](C2)N(C)CC3 (some centres not stated)	0.0%	-0.2	-37.4%[2.33 µM]	2.2%	-6.6%	-6.3%
CC(=O)N1N=C(c2c(O)n(C)c(=O)n(C)c2=O)CC1c1ccccc1 (configuration not stated)	-2.6%	3.2	39.8µM*	3.9%	-15.5%	9.8%
COCCCNC(=O)c1c(NC(=O)c2ccccc2Cl)n(Cc2ccccc2)c2nc3ccccc3nc12	4.2%	-2.6	-46.1%	5.3%	15.6%	-11.4%
C[C@@H]1O[C@H](C[N+](C)(C)C)C[C@@H]1O	-8.0%	/	15.5%[59 µM]	-8.2%	22.4%	-6.6%
CN1C[C@H](C(=O)N[C@]2(C)O[C@]3(O)[C@H]4CCCN4C(=O)[C@H](Cc4ccccc4)N3C2=O)C[C@H]2c3cccc4[nH]cc(c34)C[C@@H]21	/	0.9	14.2%[21.5 µM]	/	3.1%	/
O[C@@H]1[C@@H]2O[P@@](O)(=S)OC[C@H]2O[C@H]1n1cnc2cc(Cl)c(Cl)cc21	/	11.6	/	/	0.5%	/
c1ccc(CNCCc2c[nH]c3ccccc23)cc1	/	1.3	4.1%	/	-3.2%	/
Clc1ccc(CCNCc2ccncc2)c(Cl)c1	/	-0.6	3.98µM*	/	-16.0%	/
COc1ccc(C(C)=O)cc1Cc1c(O)[nH]c(=S)[nH]c1=O	/	1.9	8.91µM*	/	50.1µM*	/
N[C@H](CCP(=O)(O)O)C(=O)O	-4.2%	4.4	/	5.1%	-25.3%	-1.7%
CN[C@@H](Cc1c[nH]c2ccccc12)C(=O)O	-6.7%	-1.5	/	1.8%	-5.3%	-9.1%
CC(C)CN1CCN(Cc2c(F)cccc2Cl)CC1CCO (configuration not stated)	-9.7%	1.0	-24.1%	3.8%	-2.5%	-10.7%
SMILES	Tau fibril ThT	FBPA coupling cs	G9a inh	Tau fibril FP	Sfp PPTase inh	Tau fluor cs
CC(CCC(=O)O)C1CCC2C3C(=O)CC4CC(=O)CC[C@@]4(C)C3CC(=O)[C@]12C (some centres not stated)	-1.2%	0.1	-6.0%[2.33 µM]	6.1%	7.6%	-1.4%
CCOC(=O)C1CCN(/C=C2/C(=O)NC(=O)N(c3cccc(C)c3C)C2=O)CC1	14.4%	7.7	/	1.6%	?	10.1%
CCCN(CCC)CCc1ccc(O)c(O)c1	-13.5%	/	20µM*!	5.3%	-23.7%	-10.6%
NCC[C@H](NC(=O)[C@@H](N)CCCN=C(N)N[N+](=O)[O-])C(N)=O	/	0.5	/	/	?	/
COc1ccc(CCN(C)Cc2ccncc2)cc1OC	-3.8%	-2.7	?	8.5%	39.8µM*	1.5%
Cc1cc(/C=C2/C(=O)NC(=O)N(Cc3ccco3)C2=O)c(C)n1-c1ccccc1O	?	4.0	/	-13.9%	6.0%	?
Cc1oc(-c2cccc(Cl)c2)nc1CN1CCC(C(=O)NCCCN2CCN(c3ccc(F)cc3)CC2)CC1	?	/	?	5.4%	/	-16.6%
Cc1oc(-c2ccc(Cl)cc2)nc1CN1CCC(C(=O)NCCCN2CCN(c3cccc(Cl)c3)CC2)CC1	?	/	10µM*	-8.7%	/	-6.4%
COc1cc(C(=O)NC(=S)N2C[C@H]3C[C@H](C2)c2cccc(=O)n2C3)cc(OC)c1OC	/	1.6	25.1µM*	/	?	/
CC/C(=N\Nc1ccccc1)c1c(O)[nH]c(=O)[nH]c1=O	-6.5%	-4.3	44.7µM*	3.8%	6.0%	-8.1%
O=C(O)Cn1cc(/C=C2\C(=O)NC(=O)N(Cc3ccco3)C2=O)c2ccccc21	?	-6.3	15.8µM*	-12.6%	28.2µM*	-12.4%
CN1C(=O)C(=Cc2ccc(N3CCCCCC3)o2)C(=O)N(C)C1=S	12.6µM*	-1.3	44.7µM*	-4.3%	-22.4%	?
Cc1cccc(N2C(=O)/C(=C/c3ccc(N4CCN(C)CC4)o3)C(=O)NC2=S)c1C	1.6%	-23.5	44.7µM*	-2.6%	63.1µM*	0.1%
C[C@@H]1NCCc2cc(O)c(O)cc21	/	-6.9	1.78µM*	/	?	/
O=C(O)[C@@H]1Cc2[nH]cnc2C(c2cccnc2)N1 (some centres not stated)	-12.4%	-0.4	/	-3.8%	?	-7.6%
COc1cc(OC)cc(C(=O)NC(=S)N2C[C@H]3C[C@H](C2)c2cccc(=O)n2C3)c1	/	-0.1	50.1µM*	/	-22.9%	/
O=C(O)CCn1cc(C=C2C(=O)NC(=S)NC2=O)c(-c2cccc(Cl)c2)n1	?	7.1	2.51µM*	5.3%	22.4µM*	-5.8%
